Assay results from PubChem BioAssay AID1159580 (chemical genetic matrix, 2015).
Screen size: about 5,500 compounds; about 2,000 (36%) were called active. About 18% were inconclusive and are not listed. This is one part of the list. Unmarked numbers belong to inactive results. Cut-off read from the data, not from the text of the source: active = normalized growth mostly below about 0.91 (no sharp cut-off); inconclusive = no clear call, values can overlap the other calls; inactive = mostly above about 0.92.

Experiment: chemical genetic growth profiling, strain panel (AID 1159580);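 note: tested at 20 µM; growth read once vehicle control cultures reached saturation at 30 °C; 1 = growth at the plate median or of vehicle wells; lower values mean less growth of the strain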
Settings: S. cerevisiae deletion strains, growth OD

## C/C(=N/NC(=S)NCC(C)(C)C)c1cc(F)cc(Cl)c1O
Locus YAR019C, strain CDC15, active compounds read low
  normalized growth: 0.963
Locus YBL105C, strain PKC1, active compounds read low
  normalized growth: 0.961
Locus YBR135W, strain CKS1, active compounds read low
  normalized growth: 0.956
Locus YBR136W, strain MEC1, active compounds read low
  normalized growth: 0.959
Locus YBR160W, strain CDC28, active compounds read low
  normalized growth: 0.97
Locus YDL017W, strain CDC7, active compounds read low
  normalized growth: 0.953
Locus YDL028C, strain MPS1, active compounds read low
  normalized growth: 0.959
Locus YDL101C, strain DUN1, active compounds read low
  normalized growth: 0.967
Locus YDL108W, strain KIN28, active compounds read low
  normalized growth: 0.972
Locus YDL132W, strain cdc53, active compounds read low
  normalized growth: 0.98
Locus YDL214C, strain PRR2, active compounds read low
  normalized growth: 0.942
Locus YDR052C, strain DBF4, active compounds read low
  normalized growth: 0.971
Locus YDR054C, strain cdc34, active compounds read low
  normalized growth: 0.976
Locus YDR226W, strain ADK1, active compounds read low
  normalized growth: 0.965
Locus YDR477W, strain SNF1, active compounds read low
  normalized growth: 0.928
Locus YER123W, strain YCK3, active compounds read low
  normalized growth: 0.928
Locus YER133W, strain GLC7, active compounds read low
  normalized growth: 0.955
Locus YFL009W, strain cdc4, active compounds read low
  normalized growth: 0.966
Locus YFL029C, strain CAK1, active compounds read low
  normalized growth: 0.953
Locus YFR003C, strain YPI1, active compounds read low
  normalized growth: 0.963
Locus YFR019W, strain FAB1, active compounds read low
  normalized growth: 0.992
Locus YFR028C, strain CDC14, active compounds read low
  normalized growth: 0.961
Locus YGR040W, strain KSS1, active compounds read low
  normalized growth: 0.922
Locus YGR052W, strain FMP48, active compounds read low
  normalized growth: 0.938
Locus YGR092W, strain DBF2, active compounds read low
  normalized growth: 0.716
Locus YHR030C, strain SLT2, active compounds read low
  normalized growth: 0.681 (active)
Locus YHR079C, strain IRE1, active compounds read low
  normalized growth: 0.784
Locus YHR082C, strain KSP1, active compounds read low
  normalized growth: 0.964
Locus YHR205W, strain SCH9, active compounds read low
  normalized growth: 0.941
Locus YIL147C, strain SLN1, active compounds read low
  normalized growth: 0.963
Locus YJL095W, strain BCK1, active compounds read low
  normalized growth: 0.852
Locus YJL128C, strain PBS2, active compounds read low
  normalized growth: 0.952
Locus YJL157C, strain FAR1, active compounds read low
  normalized growth: 0.936
Locus YJR016C, strain ILV3, active compounds read low
  normalized growth: 0.961
Locus YJR066W, strain TOR1 (second series), active compounds read low
  normalized growth: 0.868
Locus YJR066W, strain TOR1, active compounds read low
  normalized growth: 0.894
Locus YKL048C, strain ELM1, active compounds read low
  normalized growth: 0.946
Locus YKL067W, strain YNK1, active compounds read low
  normalized growth: 0.962
Locus YKL101W, strain HSL1, active compounds read low
  normalized growth: 0.923
Locus YKL193C, strain SDS22, active compounds read low
  normalized growth: 0.966
Locus YKL203C, strain TOR2, active compounds read low
  normalized growth: 0.94
Locus YLR113W, strain HOG1, active compounds read low
  normalized growth: 0.735 (active)
Locus YLR133W, strain CKI1, active compounds read low
  normalized growth: 0.884
Locus YLR403W, strain SFP1, active compounds read low
  normalized growth: 0.837
Locus YML070W, strain DAK1, active compounds read low
  normalized growth: 0.941
Locus YMR001C, strain CDC5, active compounds read low
  normalized growth: 0.961
Locus YMR205C, strain PFK2 (second series), active compounds read low
  normalized growth: 0.939
Locus YMR277W, strain FCP1, active compounds read low
  normalized growth: 0.96
Locus YNL006W, strain LST8, active compounds read low
  normalized growth: 0.972
Locus YNL020C, strain ARK1, active compounds read low
  normalized growth: 0.837
Locus YNL161W, strain CBK1, active compounds read low
  normalized growth: 0.956
Locus YNL183C, strain NPR1, active compounds read low
  normalized growth: 0.947
Locus YNL207W, strain RIO2, active compounds read low
  normalized growth: 0.962
Locus YNL222W, strain SSU72, active compounds read low
  normalized growth: 0.959
Locus YNL307C, strain MCK1 (second series), active compounds read low
  normalized growth: 0.883
Locus YOL078W, strain AVO1, active compounds read low
  normalized growth: 0.974
Locus YOL136C, strain PFK27, active compounds read low
  normalized growth: 0.948
Locus YOR061W, strain CKA2, active compounds read low
  normalized growth: 0.869
Locus YOR119C, strain RIO1, active compounds read low
  normalized growth: 0.984
Locus YOR231W, strain MKK1, active compounds read low
  normalized growth: 0.837
Locus YOR329C, strain SCD5, active compounds read low
  normalized growth: 0.964
Locus YPL031C, strain PHO85, active compounds read low
  normalized growth: 0.915
Locus YPL153C, strain RAD53, active compounds read low
  normalized growth: 0.913
Locus YPL204W, strain HRR25, active compounds read low
  normalized growth: 0.92
Locus YPL209C, strain IPL1, active compounds read low
  normalized growth: 0.959
Locus YPL256C, strain CLN2, active compounds read low
  normalized growth: 0.782 (active)
Locus YPR025C, strain CCL1, active compounds read low
  normalized growth: 0.965
Locus YPR106W, strain ISR1, active compounds read low
  normalized growth: 0.989
Locus YPR111W, strain DBF20, active compounds read low
  normalized growth: 0.968
Strain NNK1, active compounds read low
  normalized growth: 0.973
Strain TSCII, active compounds read low
  normalized growth: 0.956
